PMC5540273 (PLoS ONE, 2017)

How the values were obtained:
Conditions in all cases: concentration: 1 μM, replicates: in singlicate; n = 1
[1] = tested on: KIT
[2] = tested on: LATS1
[3] = tested on: LATS2
[4] = tested on: LCK
[5] = tested on: LIMK1
[6] = tested on: LIMK2
[7] = tested on: T1, LKB1
T1 construct: gene STK11

[8] = tested on: T2, LOK
T2 construct: gene STK10

[9] = tested on: LRRK2
[10] = tested on: LTK
[11] = tested on: LYN
[12] = tested on: T3, LZK
T3 construct: gene MAP3K13

[13] = tested on: MAK
[14] = tested on: MAP3K15
[15] = tested on: MAP3K1
[16] = tested on: MAP3K2
[17] = tested on: MAP3K3
[18] = tested on: MAP3K4
[19] = tested on: MAP4K2
[20] = tested on: MAP4K3
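Also: KINOMEscan kinase panel screen.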

Row | Structure (SMILES) | %Inh [1] [%] | %Inh [2] [%] | %Inh [3] [%] | %Inh [4] [%] | %Inh [5] [%] | %Inh [6] [%] | %Inh [7] [%] | %Inh [8] [%] | %Inh [9] [%] | %Inh [10] [%] | %Inh [11] [%] | %Inh [12] [%] | %Inh [13] [%] | %Inh [14] [%] | %Inh [15] [%] | %Inh [16] [%] | %Inh [17] [%] | %Inh [18] [%] | %Inh [19] [%] | %Inh [20] [%]
1 | CS(=O)(=O)c1ccc(-c2nc3n(c2-c2ccncc2)CCC3)cc1 [SKF-105942] | 0 | 0 | 0 | 8 | 19 | 0 | 0 | 0 | 0 | 0 | 3 | 0 | 25 | 0 | 0 | 3 | 0 | 35 | 0 | 2
2 | CCCc1ccc(S(=O)(=O)NC2CCN(c3ccnc(Nc4ccc(F)cc4)n3)C2)cc1 (stereo not shown) [GSK1379715] | 12 | 0 | 0 | 0 | 14 | 0 | 0 | 0 | 19 | 4 | 0 | 0 | 60 | 0 | 15 | 2 | 0 | 44 | 0 | 1
3 | Cc1cccc(-c2nc(-c3ccc(S(C)(=O)=O)cc3)sc2-c2ccnc(NCCc3ccccc3)c2)c1 | 98.4 | 13 | 0 | 0 | 0 | 4 | 0 | 0 | 0 | 0 | 5 | 2 | 0 | 10 | 0 | 0 | 0 | 16 | 15 | 0
4 | Cc1ccccc1-n1cnc2c(N)ncnc21 [SKF-97510] | 0 | 0 | 3 | 100 | 16 | 15 | 0 | 0 | 0 | 0 | 0 | 0 | 0 | 0 | 0 | 0 | 0 | 0 | 0 | 0
5 | Cl.c1ccc(-c2n[nH]cc2-c2ccnc(-c3ccc(CN4CCOCC4)cc3)c2)nc1 [GW776245] | 8 | 3 | 0 | 0 | 5 | 19 | 18 | 0 | 0 | 28 | 6 | 0 | 0 | 0 | 0 | 18 | 17 | 9 | 0 | 0
6 | O=C(Nc1n[nH]c2nc(-c3nccs3)c(Br)cc12)C1CC1 [SB-742251] | 1 | 24 | 0 | 0 | 0 | 0 | 0 | 0 | 32 | 0 | 19 | 26 | 33 | 0 | 21 | 0 | 0 | 0 | 0 | 0
7 | CC(C)(C)c1ccc(C(=O)Nc2cn3cc(Cl)ccc3n2)cc1 | 74 | 10 | 0 | 26 | 0 | 0 | 4 | 8 | 0 | 0 | 8 | 0 | 15 | 1 | 0 | 45 | 0 | 0 | 0 | 0
8 | O=C(Nc1n[nH]c2nc(-c3nccs3)c(Br)cc12)C1CCCC1 [SB-742609] | 7 | 9 | 0 | 9 | 19 | 0 | 0 | 0 | 35 | 0 | 0 | 0 | 75 | 6 | 15 | 5 | 0 | 28 | 0 | 0
9 | CN1C(=O)C(Nc2ccc(Cl)c(C(=O)O)c2)=C(c2ccc(Cl)cc2)C1=O [SB-404290] | 1 | 15 | 15 | 23 | 7 | 0 | 18 | 4 | 0 | 9 | 0 | 0 | 0 | 45 | 16 | 21 | 12 | 9 | 21 | 0
10 | COc1ccc(CNC(=O)NC2CCN(c3ccnc(Nc4cc(OC)c(OC)c(OC)c4)n3)C2)cc1 (stereo not shown) [GSK1379748] | 57 | 0 | 11 | 7 | 0 | 0 | 12 | 0 | 0 | 64 | 0 | 43 | 17 | 0 | 0 | 0 | 0 | 2 | 5 | 0
11 | COc1ccccc1-c1ccc2c(NC(=O)C3CC3)n[nH]c2n1 [SB-711239] | 0 | 28 | 8 | 10 | 0 | 5 | 6 | 0 | 0 | 4 | 18 | 24 | 23 | 0 | 0 | 0 | 0 | 32 | 0 | 0
12 | CC1=C(C(=O)Nc2cc3cn[nH]c3cc2F)C(c2ccc(C(F)(F)F)cc2)CC(=O)N1 (stereo not shown) [GSK429286] | 9 | 0 | 39 | 22 | 0 | 0 | 0 | 0 | 12 | 0 | 0 | 0 | 0 | 16 | 30 | 3 | 0 | 0 | 0 | 0
13 | Cn1cncc1-c1ccc2ncnc(Nc3ccc(OCc4ccccc4)cc3)c2c1 [GW320571] | 28 | 0 | 0 | 13 | 18 | 11 | 0 | 2 | 21 | 11 | 2 | 0 | 15 | 0 | 18 | 10 | 0 | 19 | 0 | 16
14 | CN(C)CCN(C)C(=O)c1cc(-c2ccncc2)c(-c2ccc(Cl)c(O)c2)o1.Cl.Cl [SB-710397] | 0 | 3 | 0 | 34 | 0 | 0 | 0 | 72 | 0 | 11 | 24 | 15 | 42 | 0 | 2 | 0 | 0 | 14 | 0 | 0
